{"source": "ChEMBL document CHEMBL4513146", "about": "“CO-ADD screening of Karazin Kharkiv National University (Ukraine) compounds”", "note": "Potency and affinity values are given separately."}
{"system": "Escherichia coli", "conditions": "Concentration 32 ug.mL-1;; ASSAY_TEST Inhibition of Bacterial Growth; detection method Absorption (OD600); MEDIA CAMHB; plate type 384well; NBS; CORNING #3640; time 18 hr", "units": {"Inhibition": "%"}}
{"smiles": "CC(C)c1nnc2c(SCC(=O)Nc3ccc(C#N)cc3)nc3ccccc3n12", "Inhibition": 1.03}
{"smiles": "Cc1ccc(-c2ccc3nn(Cc4nc(-c5ccc(Cl)cc5)no4)c(=O)n3n2)cc1C", "Inhibition": -6.42}
{"smiles": "COc1ccc(NC(=O)Cn2nc3c(N4CCCC4)nccn3c2=O)cc1", "Inhibition": 5.65}
{"smiles": "COc1ccc(-c2nc(CSc3nc4ccccc4n4c(C(C)C)nnc34)c(C)o2)cc1", "Inhibition": -2.62}
{"smiles": "COc1ccc(N(Cc2ccc(Cl)cc2)S(=O)(=O)c2ccc3nncn3c2)cc1", "Inhibition": -4.15}
{"smiles": "Cc1cccc(CN(c2ccc(F)cc2)S(=O)(=O)c2ccc3nnc(C)n3c2)c1", "Inhibition": -8.57}
{"smiles": "CCOc1ccc(C(=O)CSc2nnc3c(=O)n(-c4ccc(C)c(C)c4)ccn23)cc1", "Inhibition": -11.39}
{"smiles": "Cc1cccc(NC(=O)Cn2nc3ccc(-c4ccc(Cl)cc4)nn3c2=O)c1", "Inhibition": -1.37}
{"smiles": "Cc1ccc(Cl)cc1NC(=O)CSc1nnc2c(=O)n(-c3ccccc3)ccn12", "Inhibition": -1.12}
{"smiles": "N#CCn1nc2n(Cc3ccc(F)cc3)c(=O)c3ccccc3n2c1=O", "Inhibition": -10.2}
{"smiles": "CC(C)c1ccc(NC(=O)Cn2nc3c(Sc4ccccc4)nccn3c2=O)cc1", "Inhibition": -14.79}
{"smiles": "CCOc1ccc(NC(=O)Cn2nc3c(Sc4cccc(F)c4)nccn3c2=O)cc1", "Inhibition": -8.75}
{"smiles": "O=c1c2sccc2n2c(=O)n(Cc3ccccc3Cl)nc2n1CCc1ccccc1", "Inhibition": 0.77}
{"smiles": "CCc1ccc(N(Cc2ccccc2)S(=O)(=O)c2cccn3c(CC)nnc23)cc1", "Inhibition": -0.95}
{"smiles": "COc1ccc(-c2cc3c4nn(CC(=O)Nc5ccc(OC)c(Cl)c5)c(=O)n4ccn3n2)cc1", "Inhibition": -6.71}
{"smiles": "Cc1ccc(-n2ccn3c(SCC#N)nnc3c2=O)cc1C", "Inhibition": -4.03}
{"smiles": "CCOc1ccc(-n2ccn3c(SCC(=O)c4cccc(OC)c4)nnc3c2=O)cc1", "Inhibition": -5.2}
{"smiles": "NC(=O)CSc1nnc2c(=O)n(-c3ccc(F)cc3)ccn12", "Inhibition": 3.06}
{"smiles": "CCCCc1ccc(NC(=O)CSc2nc3ccccc3n3c(C(C)C)nnc23)cc1", "Inhibition": -2.74}
{"smiles": "Cc1ccc(Oc2nccn3c(=O)n(CC(=O)NCCC4=CCCCC4)nc23)cc1", "Inhibition": -4.1}
{"smiles": "CC(=O)c1ccc(NC(=O)Cn2nc3ccc(-c4ccc(C)c(C)c4)nn3c2=O)cc1", "Inhibition": -4.24}
{"smiles": "Cc1nnc2ccc(S(=O)(=O)N(Cc3ccc(F)cc3)c3cc(F)cc(F)c3)cn12", "Inhibition": -6.59}
{"smiles": "O=C(Cn1nc2c3c4c(sc3ncn2c1=O)CCCC4)NCc1ccccc1Cl", "Inhibition": 0.09}
{"smiles": "CCOC(=O)c1ccc(NC(=O)Cn2nc3ccc(SCc4ccc(Cl)cc4)nn3c2=O)cc1", "Inhibition": -11.17}
{"smiles": "COCCCNC(=O)CSc1nnc2c(=O)n(Cc3ccc(F)cc3)ccn12", "Inhibition": -1.15}
